The values below come from PubChem BioAssay (NCI).

About 79,000 compounds went through this panel and 15% of them were active in at least one assay; those are over-represented in the sample as a whole. A number with no mark means an inactive call. Activity calls are given as the source filed them. Rule as the data show it: active = growth inhibition above about 70%; inactive = the rest.

A short description of assay [1]: NCI Yeast Anticancer Drug Screen. Data for the rad50 strain (AID 155).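 Also: 0% = growth of vehicle-only cultures of the same strain.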 The settings on record: S. cerevisiae rad50 strain growth inhibition, hits give high values. The essentials:
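Genetically altered yeast (DNA repair pathway); compound treatment; growth inhibition vs vehicle ctrl.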

A short description of assay [2]: NCI Yeast Anticancer Drug Screen. Data for the mec2-1 strain (AID 157). The settings on record: S. cerevisiae mec2-1 strain, hits give high values. The essentials:
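Compounds were applied to mec2-1 yeast cells. Their growth was then compared with that of vehicle-treated cultures to give growth inhibition.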

Assay [3] can be described thus: NCI Yeast Anticancer Drug Screen. Data for the sgs1 mgt1 strain (AID 161).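 Also: 0% = growth of cultures given vehicle only.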 The settings on record: S. cerevisiae sgs1 mgt1 strain, hits give high values. The essentials: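 This yeast growth screen uses a strain with defined DNA-repair lesions; compound-treated growth is compared with vehicle-treated growth.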
The nature of assay [4]: NCI Yeast Anticancer Drug Screen. Data for the cln2 rad14 strain (AID 165).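 Also: 0% = growth equal to vehicle treated cultures.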 The settings on record: S. cerevisiae cln2 rad14 strain, hits give high values. The essentials: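 Strain: cln2 rad14 yeast, altered in cell cycle control and DNA damage repair. Read-out: growth inhibition vs vehicle.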
Assay [5] in a line: NCI Yeast Anticancer Drug Screen. Data for the bub3 strain (AID 167). The settings on record: S. cerevisiae bub3 mutant strain, hits give high values. The essentials:
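Yeast carrying a defined mutation is treated with each compound, and growth is compared with that of vehicle-exposed cells to give inhibition.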

A short description of assay [6]: NCI Yeast Anticancer Drug Screen. Data for the mlh1 rad18 strain (AID 175). The settings on record: S. cerevisiae mlh1 rad18 strain growth inhibition, hits give high values. The essentials:
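A repair-deficient yeast strain is exposed to test compound, and growth is scored relative to vehicle-treated controls.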

Setting [7] is: at 5.0 µM (retest, dose inferred, filed as 0.5).
Setting [8] is: at 50.0 µM (retest, dose inferred, filed as 5.0).

Regarding `CC(Br)CN(CC(C)Br)c1ccc2c(c1)Cc1ccccc1-2` (configuration not stated), the growth inhibition in assay [1] (setting [7]) is 12%; in assay [1] (setting [8]), 73% (active); in assay [1] (at 50.0 µM) it was 82.8% (active); in assay [2] (setting [7]) it was 2%; in assay [2] (setting [8]) it was 69%; in assay [2] (at 50.0 µM), 70.4% (active). The growth inhibition in assay [3] (setting [7]) is 8%; in assay [3] (setting [8]) it was 87% (active); in assay [3] (at 50.0 µM), 93.2% (active); in assay [4] (setting [7]), -16%; in assay [4] (setting [8]), 85% (active); in assay [4] (at 50.0 µM), 56.3%. Moreover, the growth inhibition in assay [5] (setting [7]) was -7%; in assay [5] (setting [8]), 92% (active); in assay [5] (at 50.0 µM), 85.5% (active); in assay [6] (setting [7]) it was 2%; in assay [6] (setting [8]) it was 82% (active); in assay [6] (at 50.0 µM), 91.7% (active).

Regarding `CCOP(=O)(CP(=O)(OCC)OCC)OCC.[Cl][Sn]([Cl])([c]1ccccc1)[c]1ccccc1`, the growth inhibition is 11% in assay [1] (setting [7]); 99% (active) in assay [1] (setting [8]); 98.8% (active) in assay [1] (at 50.0 µM); -4% in assay [2] (setting [7]); 99% (active) in assay [2] (setting [8]); 98.9% (active) in assay [2] (at 50.0 µM). Besides, the growth inhibition was 7% in assay [3] (setting [7]); 97% (active) in assay [3] (setting [8]); 99.1% (active) in assay [3] (at 50.0 µM); 7% in assay [4] (setting [7]); 96% (active) in assay [4] (setting [8]); 98.1% (active) in assay [4] (at 50.0 µM). The growth inhibition in assay [5] (setting [7]) was 19%; in assay [5] (setting [8]) it was 98% (active); in assay [5] (at 50.0 µM), 97.8% (active); in assay [6] (setting [7]), 1%; in assay [6] (setting [8]) it was 98% (active); in assay [6] (at 50.0 µM), 99% (active).

In the case of `C=Cc1c2ccccc2cc2ccccc12`, the growth inhibition in assay [1] (setting [7]) is 44%; in assay [1] (setting [8]), 82% (active); in assay [1] (at 50.0 µM), 86.2% (active); in assay [2] (setting [7]), 42%; in assay [2] (setting [8]) it was 82% (active); in assay [2] (at 50.0 µM), 75.2% (active). In addition, the growth inhibition in assay [3] (setting [7]) is 26%; in assay [3] (setting [8]), 31%; in assay [3] (at 50.0 µM), 83.3% (active); in assay [4] (setting [7]), 44%; in assay [4] (setting [8]) it was 60%; in assay [4] (at 50.0 µM) it was 77% (active). The growth inhibition in assay [5] (setting [7]) was 50%; in assay [5] (setting [8]), 36%; in assay [5] (at 50.0 µM), 81.2% (active); in assay [6] (setting [7]), 34%; in assay [6] (setting [8]), 74% (active); in assay [6] (at 50.0 µM), 75% (active).

As for `CC12CCC(O)CC1CCC1C2CCC2(C)C1CC1CC(=O)OC12` (configuration not stated), the growth inhibition is 82% (active) in assay [1] (setting [7]); 98% (active) in assay [1] (setting [8]); 98.5% (active) in assay [1] (at 50.0 µM); 58% in assay [2] (setting [7]); 98% (active) in assay [2] (setting [8]); 85.3% (active) in assay [2] (at 50.0 µM). The growth inhibition in assay [3] (setting [7]) is 83% (active); in assay [3] (setting [8]), 98% (active); in assay [3] (at 50.0 µM), 99% (active); in assay [4] (setting [7]) it was 57%; in assay [4] (setting [8]), 99% (active); in assay [4] (at 50.0 µM), 98.8% (active). For the same compound, the growth inhibition is 72% (active) in assay [5] (setting [7]); 98% (active) in assay [5] (setting [8]); 98.9% (active) in assay [5] (at 50.0 µM); 85% (active) in assay [6] (setting [7]); 98% (active) in assay [6] (setting [8]); 97.2% (active) in assay [6] (at 50.0 µM).

As to `Cc1ccc(C(Cc2ccc(N3C(N)=NC(N)=NC3(C)C)cc2)C(=O)Nc2ccc(S(=O)(=O)F)cc2)cc1` (configuration not stated), the growth inhibition is 7% in assay [1] (setting [7]); 99% (active) in assay [1] (setting [8]); 99.2% (active) in assay [1] (at 50.0 µM); 45% in assay [2] (setting [7]); 99% (active) in assay [2] (setting [8]); 99.6% (active) in assay [2] (at 50.0 µM). Also, the growth inhibition was 1% in assay [3] (setting [7]); 99% (active) in assay [3] (setting [8]); 99.8% (active) in assay [3] (at 50.0 µM); 7% in assay [4] (setting [7]); 99% (active) in assay [4] (setting [8]); 98.8% (active) in assay [4] (at 50.0 µM). The growth inhibition was -1% in assay [5] (setting [7]); 99% (active) in assay [5] (setting [8]); 98.8% (active) in assay [5] (at 50.0 µM); 4% in assay [6] (setting [7]); 99% (active) in assay [6] (setting [8]); 99.5% (active) in assay [6] (at 50.0 µM).

As to `C/C=C(\C)C(=O)OC1C(C)=C2C(C1OC(=O)CCCCC)C(C)(OC(C)=O)CC(OC(=O)CCC)C1(O)C2OC(=O)C1(C)O` (configuration not stated), the growth inhibition was 26% in assay [1] (setting [7]); 85% (active) in assay [1] (setting [8]); 77.6% (active) in assay [1] (at 50.0 µM); 15% in assay [2] (setting [7]); 86% (active) in assay [2] (setting [8]); 83.5% (active) in assay [2] (at 50.0 µM). Moreover, the growth inhibition was 20% in assay [3] (setting [7]); 91% (active) in assay [3] (setting [8]); 74.8% (active) in assay [3] (at 50.0 µM); 34% in assay [4] (setting [7]); 95% (active) in assay [4] (setting [8]); 82.6% (active) in assay [4] (at 50.0 µM). Besides, the growth inhibition is 17% in assay [5] (setting [7]); 92% (active) in assay [5] (setting [8]); 73.4% (active) in assay [5] (at 50.0 µM); 34% in assay [6] (setting [7]); 87% (active) in assay [6] (setting [8]); 67.6% in assay [6] (at 50.0 µM).

Take `O=C(COc1ccc(Cl)c(Cl)c1)N(Cc1ccccc1)Cc1ccc[n+](Cc2ccc(S(=O)(=O)F)cc2)c1`: the growth inhibition in assay [1] (setting [7]) was 4%; in assay [1] (setting [8]), 99% (active); in assay [1] (at 50.0 µM), 43.5%; in assay [2] (setting [7]) it was -59%; in assay [2] (setting [8]), 100% (active); in assay [2] (at 50.0 µM), 51.9%. Further, the growth inhibition in assay [3] (setting [7]) is 1%; in assay [3] (setting [8]), 100% (active); in assay [3] (at 50.0 µM) it was 53.6%; in assay [4] (setting [7]), 5%; in assay [4] (setting [8]), 98% (active); in assay [4] (at 50.0 µM), 56.9%. Moreover, the growth inhibition in assay [5] (setting [7]) was 3%; in assay [5] (setting [8]), 99% (active); in assay [5] (at 50.0 µM) it was 52.5%; in assay [6] (setting [7]) it was 4%; in assay [6] (setting [8]), 99% (active); in assay [6] (at 50.0 µM) it was 59.4%.

Consider `CCOc1cc(/C=C/[N+](=O)[O-])ccc1O`, for which the growth inhibition is -112% in assay [1] (setting [7]); 93% (active) in assay [1] (setting [8]); 77.2% (active) in assay [1] (at 50.0 µM); -44% in assay [2] (setting [7]); 73% (active) in assay [2] (setting [8]); 65.8% in assay [2] (at 50.0 µM). Further, the growth inhibition is -46% in assay [3] (setting [7]); 95% (active) in assay [3] (setting [8]); 77.7% (active) in assay [3] (at 50.0 µM); -52% in assay [4] (setting [7]); 75% (active) in assay [4] (setting [8]); 55% in assay [4] (at 50.0 µM). In addition, the growth inhibition in assay [5] (setting [7]) is -60%; in assay [5] (setting [8]), 90% (active); in assay [5] (at 50.0 µM), 43.4%; in assay [6] (setting [7]) it was -93%; in assay [6] (setting [8]), 94% (active); in assay [6] (at 50.0 µM), 96.6% (active).

Consider `CC(=O)OC(C)(C)/C=C/C(=O)[C@](C)(O)[C@H]1[C@H](O)C[C@@]2(C)[C@@H]3CC=C4[C@@H](C[C@H](O)[C@H](O)C4(C)C)[C@]3(C)C(=O)C[C@]12C`, for which the growth inhibition was 15% in assay [1] (setting [7]); 98% (active) in assay [1] (setting [8]); 92.1% (active) in assay [1] (at 50.0 µM); 52% in assay [2] (setting [7]); 99% (active) in assay [2] (setting [8]); 93.5% (active) in assay [2] (at 50.0 µM). Moreover, the growth inhibition in assay [3] (setting [7]) is 13%; in assay [3] (setting [8]) it was 98% (active); in assay [3] (at 50.0 µM), 93.3% (active); in assay [4] (setting [7]) it was 43%; in assay [4] (setting [8]), 98% (active); in assay [4] (at 50.0 µM), 91.1% (active). Also, the growth inhibition in assay [5] (setting [7]) is 65%; in assay [5] (setting [8]), 99% (active); in assay [5] (at 50.0 µM), 91.5% (active); in assay [6] (setting [7]), 55%; in assay [6] (setting [8]), 98% (active); in assay [6] (at 50.0 µM), 91.8% (active).
